Screening results from PubChem BioAssay.
D1 antagonist: blocks dopamine activation of the human D1 receptor | P21728 | HEK293 TREx D1 cells, calcium flux, dopamine EC80; hits give low values | activity change, negative = inhibition, % at 10 µM | 3.2% of 360,000 active | AID 504652; in the data active means activity change below about -30%
Target sequence (P21728 whole entry, looked up): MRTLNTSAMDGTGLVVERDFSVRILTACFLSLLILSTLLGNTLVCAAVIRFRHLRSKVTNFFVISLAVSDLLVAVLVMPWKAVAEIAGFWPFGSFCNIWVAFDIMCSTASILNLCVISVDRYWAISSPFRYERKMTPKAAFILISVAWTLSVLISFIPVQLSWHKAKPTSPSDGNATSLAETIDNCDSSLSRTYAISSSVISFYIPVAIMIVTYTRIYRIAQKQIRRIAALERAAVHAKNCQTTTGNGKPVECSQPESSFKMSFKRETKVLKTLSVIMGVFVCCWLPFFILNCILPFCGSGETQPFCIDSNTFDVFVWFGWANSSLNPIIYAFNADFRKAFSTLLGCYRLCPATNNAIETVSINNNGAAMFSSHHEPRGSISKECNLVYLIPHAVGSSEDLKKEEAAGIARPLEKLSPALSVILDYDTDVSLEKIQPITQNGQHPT
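Kinetic fluorescence of a calcium dye serves as the read-out. D1-expressing Hek293 Trex cells, induced overnight at 30 C, are exposed to compound for 180 s before an EC80 dopamine addition, then read 180 s further.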
D1 PAM: potentiators of human D1 dopamine receptor | P21728 | HEK293 TREx D1 cells, calcium flux, dopamine EC20 potentiation | potentiation, % at 10 µM | 0.036% of 360,000 active | AID 504651; in the data active means potentiation above about 30%
TRHR agonist: TRH receptor (human) agonism; activation, % at 2 µM; 0.18% of 360,000 active; TRHR cells, calcium flux fluo-8, FDSS agonist mode; P34981
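In this calcium-flux screen, cells bearing human TRHR are dye-loaded with fluo-8, baselined for 10 cycles, then exposed to library compounds; positive kinetic calcium responses during the agonist phase mark hits, with TRH as control.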
TRHR PAM: allosteric enhancers of human TRH receptor; P34981; TRHR cells, fluo-8 calcium fluorescence, EC20 TRH enhancement; enhancement, % at 2 µM; 0.66% of 360,000 active; in the data active means enhancement above about 30%
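TRHR-expressing cells loaded with fluo-8 calcium dye were read kinetically (ex 480/em 530) during compound addition, then stimulated with an EC20 of TRH (10 nM final). Enhancement of the Gq-mediated intracellular calcium response was scored.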
D1 ag: human D1 receptor agonism. activation, % at 2 µM. HEK293 T-REx D1 cells, calcium flux, agonist mode. 1% of 360,000 active. AID 504660. P21728
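Agonism was scored from calcium flux recorded over 180 s (1 read/s) after pintool compound addition, following a 10-cycle baseline. Cells were inducible force-coupled HEK293 TREx D1, plated overnight at 30 C and loaded with no-wash calcium dye.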
Hits are given with their value; ! = not active in a repeat. The list is not random: actives were taken first. Their share in the collection is about 4.6%. Unless noted, no stated cut-off is given here; in the data, active means activation above about 30%; inactive means the rest.

Screening CCC(C(=O)OCC(=O)Nc1cccc(S(=O)(=O)NC2=NCCCCC2)c1)c1ccccc1 (stereo unspecified) returned D1 antagonist inactive, D1 PAM inactive, TRHR agonist inactive, TRHR PAM inactive and D1 ag inactive.
For CC(C)N(Cc1nc2ccccc2[nH]1)C(C)C the results were D1 antagonist -33.9, D1 PAM inactive, TRHR agonist inactive, TRHR PAM inactive and D1 ag inactive.
`CCOc1ccc(Cl)cc1S(=O)(=O)n1nnc2ccccc21` gave D1 antagonist -38.9, D1 PAM inactive, TRHR agonist inactive, TRHR PAM inactive and D1 ag inactive.
For O=C(CCn1nnnc1CN1CCOCC1)N1CCC(c2cccc(Cl)c2)C1 (stereo unspecified) the results were D1 antagonist -80.2, D1 PAM inactive, TRHR agonist inactive, TRHR PAM inactive and D1 ag inactive.
For Cc1cc(NC(=O)CCOc2ccccc2)no1 the results were D1 antagonist inactive, D1 PAM inactive, TRHR agonist inactive, TRHR PAM inactive and D1 ag inactive.
`Cc1ccccc1OCCSCc1nc2ccccc2[nH]1` gave D1 antagonist -30, D1 PAM inactive, TRHR agonist inactive, TRHR PAM inactive and D1 ag inactive.
Screening c1ccc(CN(Cc2ccccc2)Cc2nnc(-c3cc4ccccc4[nH]3)s2)cc1 returned D1 antagonist inactive, D1 PAM inactive, TRHR agonist inactive, TRHR PAM inactive and D1 ag inactive.
`O=C(Nc1cccc(F)c1)C1CCN(C(=O)c2ccco2)CC1` gave D1 antagonist inactive, D1 PAM inactive, TRHR agonist inactive, TRHR PAM inactive and D1 ag inactive.
CCc1ccc(-c2[nH]c3c(c2-c2sc(C)c(C(=O)OC)c2O)c(=O)n(C)c(=O)n3C)cc1 was read as D1 antagonist inactive, D1 PAM inactive, TRHR agonist inactive, TRHR PAM inactive and D1 ag inactive.
Screening COc1cc(C(C(=O)Nc2c(C)cccc2C)N(C)C(=O)c2ccc(-n3cnnn3)cc2)ccc1O (stereo unspecified) returned D1 antagonist inactive, D1 PAM inactive, TRHR agonist inactive, TRHR PAM inactive and D1 ag inactive.
For CN(c1ccc(C(=O)N2CCOCC2)cc1)S(=O)(=O)c1ccc(Cl)cc1 the results were D1 antagonist inactive, D1 PAM inactive, TRHR agonist inactive, TRHR PAM inactive and D1 ag inactive.
`CC(C(=O)Nc1ccc(F)c(F)c1F)N(C)CC(=O)Nc1ccccc1Br` (stereo unspecified) gave D1 antagonist -30.9, D1 PAM inactive, TRHR agonist inactive, TRHR PAM inactive and D1 ag inactive.
Cc1ccc(CNCc2cccn2-c2nnc(N3CCCC3)s2)cc1 was read as D1 antagonist inactive, D1 PAM inactive, TRHR agonist inactive, TRHR PAM inactive and D1 ag inactive.
`CC1CCN(c2ccc3c(c2)S(=O)(=O)c2cccc(C(=O)NCc4ccc(F)cc4)c2C3=O)CC1` gave D1 antagonist inactive, D1 PAM inactive, TRHR agonist 78, TRHR PAM inactive and D1 ag 337.
CCOc1ccccc1N(CC(=O)Nc1ccccc1C(=O)O)S(C)(=O)=O was read as D1 antagonist -45, D1 PAM inactive, TRHR agonist inactive, TRHR PAM inactive and D1 ag inactive.
For Cc1ccc2c(c1)C(=O)CC(O)(C(F)(F)F)O2 (stereo unspecified) the results were D1 antagonist inactive, D1 PAM inactive, TRHR agonist inactive, TRHR PAM inactive and D1 ag inactive.
For O=C(COC(=O)c1ccc(O)cc1)Nc1ccc2[nH]c(=O)[nH]c2c1 the results were D1 antagonist inactive, D1 PAM inactive, TRHR agonist inactive, TRHR PAM inactive and D1 ag inactive.
Cc1c(NC(=O)c2cc(-c3ccc(Cl)cc3)on2)c(=O)n(-c2ccccc2)n1C was read as D1 antagonist inactive, D1 PAM inactive, TRHR agonist inactive, TRHR PAM 30! and D1 ag inactive.
CC1Cc2ccccc2N1Cc1cc(=O)c(OCC(=O)Nc2ccccc2)co1 (stereo unspecified) was read as D1 antagonist -33, D1 PAM inactive, TRHR agonist inactive, TRHR PAM inactive and D1 ag inactive.
For CC(=O)N1CCCc2cc(S(=O)(=O)N3CCCC(C(=O)NCc4ccccc4Cl)C3)ccc21 (stereo unspecified) the results were D1 antagonist -42.2!, D1 PAM inactive, TRHR agonist inactive, TRHR PAM inactive and D1 ag inactive.
Screening CCOc1ccc(-n2c(CCC(=O)O)ccc2-c2ccc(Br)cc2)cc1 returned D1 antagonist inactive, D1 PAM inactive, TRHR agonist inactive, TRHR PAM 32.9 and D1 ag inactive.
For O=C(CN1C(=O)C2CC=CCC2C1=O)Nc1nc(-c2ccc(F)cc2)cs1 (stereo unspecified) the results were D1 antagonist -46, D1 PAM inactive, TRHR agonist inactive, TRHR PAM inactive and D1 ag inactive.
Screening c1ccc(Nc2ccnc(Nc3ccccc3)n2)cc1 returned D1 antagonist -34, D1 PAM inactive, TRHR agonist inactive, TRHR PAM inactive and D1 ag inactive.
`COc1ccc(-c2nn(-c3ccccc3)cc2/C=N/NS(=O)(=O)c2ccccc2)cc1` gave D1 antagonist inactive, D1 PAM inactive, TRHR agonist inactive, TRHR PAM inactive and D1 ag inactive.
Cn1cc(CN2CCCC(C(=O)Nc3cccc(-c4cc5ccccc5[nH]4)c3)C2)cn1 (stereo unspecified) was read as D1 antagonist inactive, D1 PAM inactive, TRHR agonist inactive, TRHR PAM inactive and D1 ag inactive.
Screening OC(COCc1cccs1)CN1CCN(c2cccc(C(F)(F)F)c2)CC1 (stereo unspecified) returned D1 antagonist inactive, D1 PAM inactive, TRHR agonist inactive, TRHR PAM inactive and D1 ag inactive.
`NCC(c1ccccc1)(c1ccccc1)c1ccccc1` gave D1 antagonist inactive, D1 PAM inactive, TRHR agonist inactive, TRHR PAM inactive and D1 ag inactive.
`CCOc1ccc(C(=O)CN2CCN(S(=O)(=O)c3ccc(OC)cc3)CC2)cc1` gave D1 antagonist inactive, D1 PAM inactive, TRHR agonist inactive, TRHR PAM inactive and D1 ag inactive.
Screening Cn1nc(-c2ccc(C(=O)Nc3cccc(Cl)c3)cc2)c2ccccc2c1=O returned D1 antagonist -36.5, D1 PAM inactive, TRHR agonist inactive, TRHR PAM inactive and D1 ag inactive.
For CC(C)(C)c1ccc(-c2nnc(NC(=O)c3ccccc3)s2)cc1 the results were D1 antagonist inactive, D1 PAM inactive, TRHR agonist inactive, TRHR PAM inactive and D1 ag inactive.
For COc1ccc(CNC(=O)c2nn(C)c3c2CSc2ccccc2-3)cc1 the results were D1 antagonist inactive, D1 PAM inactive, TRHR agonist inactive, TRHR PAM inactive and D1 ag inactive.
